Compound activity from PubChem.
Sampled rows, rich in hits. Any-hit rate of the full collection: about 4.1%.
ssDAF12 agonist = S. stercoralis DAF-12 activation, primary screen; hit rate 1% among 370,000; HEK293 ssDAF-12/GRIP1 lit1-tk-luc reporter, luminescence; % of 3 µM dafachronic acid response; activation, % at 6.8 µM;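 active = activation above the mean over all tested compounds plus 3 SD, cut at about 0.9% in these data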;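 note: 0% = DMSO-only wells and 100% = 3 µM delta7-dafachronic acid wells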
hcDAF12 agonist = activators of H. contortus DAF-12 nuclear receptor | HEK293 hcDAF-12 lit1-tk-luc reporter, luminescence; 0% DMSO, 100% Δ7-dafachronic acid | hit rate 1.4% among 370,000 | AID 652067 | activation, % at 6.8 µM;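 active = activation above the mean of all tested compounds plus 3 SD, cut at about 5.5% in these data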;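 note: 100% = response to 3 µM Δ7-dafachronic acid high control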
DAX1 inh-1 = inhibitors of human orphan nuclear receptor DAX1 (NR0B1) | P51843 | HEK293 Gal4-DAX1 luciferase reporter, luminescence | inhibition, % at 6.75 µM | hit rate 0.99% among 340,000;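 active = inhibition above the mean over all tested compounds plus 3 SD, cut at about 4.2% in these data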;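 note: 0% = DAX1-transfected cells with DMSO and 100% = empty-vector control cells with DMSO; inhibition shows as a rise in luminescence from relieved DAX1 repression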
Target sequence (P51843 207-470 limits assumed): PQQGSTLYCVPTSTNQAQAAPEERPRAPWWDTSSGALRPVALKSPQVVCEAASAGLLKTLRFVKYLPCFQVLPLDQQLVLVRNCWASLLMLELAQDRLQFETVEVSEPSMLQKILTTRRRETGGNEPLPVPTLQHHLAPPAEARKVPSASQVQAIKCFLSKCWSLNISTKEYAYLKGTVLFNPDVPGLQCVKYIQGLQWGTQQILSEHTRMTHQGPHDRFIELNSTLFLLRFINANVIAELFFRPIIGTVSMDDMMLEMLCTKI
DAX1 inh-2 = blocks DAX1 repression of SF-1 activated StAR promoter. HEK293T StAR-luciferase reporter, SF-1/DAX-1 repression relief. inhibition, % at 6.8 µM. hit rate 1.1% among 370,000;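 active = inhibition above the mean over all tested compounds plus 3 SD, cut at about 3.6% in these data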;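 note: 0% = DAX-1 cells with DMSO and 100% = cells lacking DAX-1 with DMSO; higher inhibition means more luminescence from relief of DAX-1 repression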
hgDAF12 agonist = hgDAF-12 agonism, primary luciferase screen. HEK293 GAL4-hgDAF12 UAS-luciferase reporter, agonist luminescence; normalized to butyrate control. hit rate 1.8% among 370,000. activation, % at 6.8 µM;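 active = activation above a cutoff set at the mean of all screened compounds plus 3 SD, cut at about 10% in these data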;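 note: 0% = DMSO wells and 100% = sodium butyrate wells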
Numbers without * were called inactive; . = no result shown.

SMILES | ssDAF12 agonist | hcDAF12 agonist | DAX1 inh-1 | DAX1 inh-2 | hgDAF12 agonist
Cc1occc1-c1nc(-c2ccncc2)no1 | -1 | -1 | 0 | 0 | 7
CCc1ccc(NC(=O)CSc2nnc(Cc3cccn3C)n2-c2ccc(OC)cc2)cc1 | 0 | 0 | 4.7* | 1 | -2
Cc1[nH]c2ccccc2c1Cc1n[nH]c(=S)n1C | -1 | 1 | 1 | -1 | 1
Nn1c(-c2ccccc2)nc2cc(Cl)ccc2c1=O | 1.9* | 5.7* | 1 | 1 | 5
CC(=O)c1ccc(-c2ccc(C(=O)N3CCCc4ccccc43)o2)cc1 | 1.8* | -1 | 1 | 1 | 5
CCOC(=O)N(C)[C@H]1C[C@H]2c3[nH]c4c(-c5ccc6c(c5)OCO6)cccc4c3CCN2C(=O)[C@H]1[C@H](C)O | -1 | -2 | . | -1 | -2
Cc1cc(C)cc(NC(=O)N2CCCN(c3c(Cl)cncc3Cl)CC2)c1 | 1.8* | 5 | -1 | 0 | 2
Cc1nc(SCC(=O)Nc2cc(Cl)ccc2[N+](=O)[O-])nc(C)c1C | -1 | -1 | 1 | -1 | -2
O=C(Nc1ccc(NC(=O)C2CCCCC2)nc1)c1ccccn1 | -1 | -1 | 0 | 0 | 12*
COc1ccc(NC(=O)c2c(Cl)nc3ccccn23)cc1 | -2 | -1 | -1 | 1 | 1
OC(c1ccc(Cl)cc1)C(O)c1nc2ccccc2[nH]1 (stereo not given) | -2 | 0 | 0 | -1 | 2
COCc1cccc(-c2cc(C(=O)OC)c3n(c2=O)CCC3)c1 | -1 | -1 | . | -2 | -1
CCOc1ccccc1NC(=O)C(C)N1C(=O)c2ccccc2S1(=O)=O (stereo not given) | -1 | 0 | 0 | 3.7* | -1
CC(=O)c1ccc(NC(=O)COC(=O)CCC(=O)c2cccs2)cc1 | -2 | 1 | -1 | 0 | -1
Cn1cccc1C(=O)N1CCN(S(=O)(=O)c2ccc([N+](=O)[O-])cc2)CC1 | -1 | -2 | . | 0 | 1
Cc1ccc(NC2Sc3ccccc3NC2=O)cc1 (stereo not given) | 1.0* | 5 | 1 | 4 | 15*
COC(=O)C(C)Oc1ccc(-c2nccc(-c3cccs3)n2)cc1 (stereo not given) | -1 | 0 | 0 | 1 | 6
CCC(C)NC(=O)c1ccc2c(SCC(=O)O)c3c(nc2c1)CCCC3 (stereo not given) | -1 | -2 | 0 | 0 | 3
COc1ccc(OC)c(N=c2oc3cc(O)ccc3cc2C(N)=O)c1 | -2 | -1 | 0 | -1 | 1
O=C(N/N=C/c1ccccn1)c1cc(-c2ccccc2Cl)n[nH]1 | -1 | 0 | 1 | 0 | 0
Cc1csc(NC(=O)c2ccccc2[N+](=O)[O-])n1 | 1 | -1 | -1 | 1 | -2
COC(=O)[C@H](CC(C)C)N(Cc1cn(CC2CCCCC2)nn1)S(=O)(=O)c1ccccc1Br | -1 | -2 | . | -2 | 0
CCc1nnc(NC(=S)Nc2ccccc2)s1 | 0 | 4 | 0 | 2 | 12*
COCc1[nH]nc2c1C(c1cccc(C(F)(F)F)c1)N(c1ccccc1)C2=O (stereo not given) | -1 | -1 | . | 1 | -1
O=C(Nc1c(-c2ccc(F)cc2)nc2ncccn12)c1ccc(F)cc1 | -1 | -2 | . | -1 | -2
SMILES | ssDAF12 agonist | hcDAF12 agonist | DAX1 inh-1 | DAX1 inh-2 | hgDAF12 agonist
O=c1nc(/C=C/c2ccc(O)c(O)c2)oc2ccccc12 | . | . | 4.8* | . | .
CC1Cc2ccccc2N1C(=O)c1cc2cccnc2n(C)c1=O (stereo not given) | 0 | 5.6* | 0 | 1 | 3
C=C(C)c1cccc(C(C)(C)NC(=O)Nc2nnc(C(C)C)s2)c1 | -2 | -1 | -1 | 0 | -1
COC(=O)C1CN(Cc2ccc(Cl)cc2)CCS(=O)(=O)N1Cc1cn(Cc2ccc(F)cc2)nn1 (stereo not given) | -1 | -3 | . | -1 | -1
CCn1ncc(/C=N/NC(=O)c2ccc3c(c2)OCO3)c1C | -1 | 0 | 0 | -1 | 12*
Cc1ccccc1OC1CCN(C(=O)C2CCC(=O)N(C3CCCC3)C2)CC1 (stereo not given) | -1 | -3 | 0 | 0 | -4
Cc1c(C(=O)N2CCC[C@H]2C(N)=O)oc2c(F)cccc12 | -1 | 0 | 6.0* | 0 | 1
Cc1ccc(C(=O)Nc2cc(Cl)ccc2-n2cncn2)o1 | 1.2* | 4 | 2 | 1 | 1
c1ccc2[nH]c(SCC3CCCCO3)nc2c1 (stereo not given) | 0 | 3 | 1 | 2 | 11*
CCC(=O)N[C@H]1C[C@@H]2O[C@@H](CO)CC[C@@H]2O[C@@H]1CCc1ccc(-c2cccc(OC)c2)cc1 | -1 | 0 | . | -1 | 1
CCCCOCCCNC(=O)C[C@H]1C[C@@]2(C(=O)OC)C(=C[C@H](C3CCCC3)O[C@@H]2C)N(Cc2ccco2)C1=O | -1 | 0 | . | 0 | 0
Cc1cc2ccccn2c1C(=O)c1ccc(Cl)cc1 | -1 | -2 | -1 | -1 | 2
Cc1cc(/C=C(\C#N)C(=O)NC2CCCCCC2)c(C)[nH]1 | -1 | 3 | 0 | 1 | 4
Cn1c(CC(=O)Nc2ccc(F)cc2)c(Sc2ccccc2)c2ccccc21 | -1 | 6.5* | 0 | 0 | 0
Cc1ccc2nc(C3CCCCC3)[nH]c2c1 | 0 | 2 | 4.7* | 2 | 12*
Cn1c(SCc2cccc(F)c2)nnc1-c1ccccn1 | -1 | 0 | 5.2* | 1 | 4
COc1ccccc1OCc1cc(C(=O)N(C)CCC2CCOCC2)no1 | 1 | 5 | 3 | 3.9* | 10
O=c1cc(-c2ccc(O)cc2)oc2ccc(O)cc12 | 0 | 2 | 0 | 2 | 13*
COc1cccc(NC(=O)C2CCCN2C(=O)Nc2ccc(Cl)cc2)c1 (stereo not given) | -2 | -2 | . | 0 | 3
COc1ccccc1C(=O)NNC(=O)c1ccc2ccccc2c1 | -1 | 0 | 1 | 0 | 0
Cc1ccc(CSc2ncn(-c3ccccc3)n2)cc1 | -1 | 2 | 4.2* | 0 | 1
Cc1ccc(C(=O)/C=C/c2cn(CN3CCN(C)CC3)c3ccccc23)cc1 | 0 | 1 | 0 | 2 | 13*
COC(=O)c1ccc2c(c1)N(C)CCS2 | -1 | -1 | 4.4* | 0 | -3
CCN1C(=O)c2cccc3c(S(=O)(=O)Nc4ccccn4)ccc1c23 | 0 | 3 | 6.7* | 1 | -1
Cn1cc(C=C2C(=O)CC(C)(C)CC2=O)c2ccccc21 | 1.3* | 1 | -2 | 0 | 2
O=Nc1ccc(NO)c2ccccc12 | 1.2* | 3 | -1 | -3 | -1
C#CCSc1nnnn1-c1cccc(Cl)c1 | -2 | -2 | 4.3* | -1 | 2
